Shown are actives, neighbours in structure and some others; about 0.74% of the full set was active somewhere.
cardiac RTF act = increases calcium sensitivity of human cardiac regulated thin filaments; hit rate 0.24% among 340,000; activation, % at 7.2 µM; AID 493008; P19429+P45379; IANBD-labeled TnC RTF fluorescence at EC20 calcium; 0% EC20 calcium, 100% full calcium;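 active means activation above the mean over all tested compounds plus 3 SD, cut at about 30% in these data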;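 further: rise in fluorescence read as greater calcium sensitivity of cardiac thin filaments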
LANA DNA inh = KSHV C-LANA DNA binding inhibition | hit rate 0.078% among 340,000 | AID 504423 | inhibition, % at 9 µM | MBP-C-LANA/FAM-LBS DNA binding, fluorescence polarization;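 active means highest replicate inhibition at or above 60% at 9 µM, even if other replicates fall short; inactive means all replicates below 60% inhibition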;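 further: 0% = neutral control wells and 100% = 4 µM acridine orange control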
eLon inh = inhibitors of E. coli Lon protease; purified E. coli Lon protease, fluorescence polarization; inhibition, % at 7.94 µM; hit rate 0.42% among 360,000; in the data active means inhibition above about 13%, passing the limit was not always enough;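 further: 0% = enzyme with probe and DMSO and 100% = no enzyme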
Target sequence (P0A9M0 whole entry, looked up): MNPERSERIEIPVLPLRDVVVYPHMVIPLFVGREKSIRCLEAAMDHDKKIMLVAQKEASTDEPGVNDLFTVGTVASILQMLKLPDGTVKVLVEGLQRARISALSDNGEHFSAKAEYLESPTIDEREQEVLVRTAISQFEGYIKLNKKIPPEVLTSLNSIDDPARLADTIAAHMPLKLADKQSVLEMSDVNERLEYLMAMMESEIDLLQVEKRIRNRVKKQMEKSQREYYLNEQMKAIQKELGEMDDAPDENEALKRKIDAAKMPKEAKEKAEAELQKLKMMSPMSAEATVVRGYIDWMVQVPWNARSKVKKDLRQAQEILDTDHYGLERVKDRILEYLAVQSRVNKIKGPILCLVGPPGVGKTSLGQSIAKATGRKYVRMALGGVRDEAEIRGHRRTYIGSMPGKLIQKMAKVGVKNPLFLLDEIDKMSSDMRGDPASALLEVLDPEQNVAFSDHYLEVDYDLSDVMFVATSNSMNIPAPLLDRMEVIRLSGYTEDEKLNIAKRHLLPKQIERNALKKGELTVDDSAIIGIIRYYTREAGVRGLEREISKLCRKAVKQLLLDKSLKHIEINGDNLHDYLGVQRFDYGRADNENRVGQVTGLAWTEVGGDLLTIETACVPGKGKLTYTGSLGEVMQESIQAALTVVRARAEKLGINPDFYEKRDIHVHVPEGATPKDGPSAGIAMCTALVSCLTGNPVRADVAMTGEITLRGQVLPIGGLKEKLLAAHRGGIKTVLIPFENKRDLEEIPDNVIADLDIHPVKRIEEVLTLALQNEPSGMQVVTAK
RTF Ca sens inh = cardiac RTF calcium desensitization; IANBD-labeled cardiac RTF, Ca2+ fluorescence; AID 493244; hit rate 0.12% among 340,000; inhibition, % at 7.15 µM;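 active means inhibition above the mean inhibition of all tested compounds plus 3 SD, cut at about 17% in these data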;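 further: assay run at fixed EC70 calcium of 1.6 mM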
Keap1-Nrf2 PPI = Keap1-Nrf2 (human) interaction inhibition; Keap1 Kelch-Nrf2 peptide fluorescence polarization, 1536-well; AID 504523; hit rate 0.15% among 340,000; inhibition, % at 9.4 µM; in the data active means inhibition above about 12%;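 further: human Keap1 Kelch domain with fluorescein labeled Nrf2 9mer peptide probe; 0% = neutral control wells and 100% = peptide positive control; higher means more block of Keap1 binding to Nrf2 peptide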
Keap1 TSA = binds and thermally shifts human Keap1 Kelch domain | AID 651823 | Keap1 Kelch thermal shift, delta Tm; active compounds read high | shares compounds with Keap1-Nrf2 PPI | max delta Tm, degrees C | hit rate 8% among 400; in the data active means max delta Tm above about 0.48 degrees C
Sypro dye melt = dye artifact in Keap1 thermal shift counter-screen; Sypro Orange dye-only thermal melt, no protein, delta Tm; top dose 26 µM; 140 tested, under 10 active; shares compounds with Keap1-Nrf2 PPI; delta Tm, degrees C (test concentration not listed);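 active means at highest dose tested, delta Tm positive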
* marks the source's active call; other numbers are inactive results; nt = no result given.

SMILES	cardiac RTF act	LANA DNA inh	eLon inh	RTF Ca sens inh	Keap1-Nrf2 PPI	Keap1 TSA	others
S=C1SCN(CC2CC2)CN1CC1CC1	4	33	3	4	33*	-0.15
O=c1cc(-c2ccccc2)oc2c1CCCC2	nt	nt	1	nt	nt	nt
CCc1nc2ccc(C(=O)NCc3cccs3)cn2c1N(CC)Cc1cccc(Br)c1	nt	nt	0	nt	nt	nt
Cc1ccccc1OCCC(=O)Nc1cc(S(=O)(=O)N2CCCCC2)ccc1N1CCN(C)CC1	18	28	-6	-12	54*	0.02
Cc1ccc(S(=O)(=O)NCC(=O)OCC(=O)Nc2ccc3c(c2)OCCO3)cc1	7	27	-3	-19	32*	-0.16	Sypro dye melt=-22
O=C1c2ccccc2-c2onc3ccc(Oc4ccccc4)c1c23	31*	11	-19	-56	56*	-0.07	Sypro dye melt=-30
Cc1cccc(C)c1NC(=O)CSc1nnc(-c2ccco2)c(-c2ccco2)n1	-12	105*	87*	8	46*	0.29	Sypro dye melt=-27
COc1ccc(NC(=O)CN(C)C(=O)Cc2n[nH]c(=O)c3ccccc23)cc1	-4	1	-5	-11	-4	nt
CN(C)C(=O)c1cccc(COc2ccc(N3C(N)=NC(N)=NC3(C)C)cc2Cl)c1	nt	nt	-10	nt	nt	nt
COc1ccccc1N1CCN(C2=Nc3cccc4cccc2c34)CC1	9	2	-12	-6	-3	nt
Cn1ccnc1Sc1cc(NCCCO)c([N+](=O)[O-])c2nonc12	2	1	2	-3	13*	-0.01
O=C(O)c1cc(N2C(=O)C=CC2=O)cc(N2C(=O)C=CC2=O)c1	3	98*	5	13	33*	0.27	Sypro dye melt=-27
CCOC(=O)c1c(C)[nH]c(C(=O)COC(=O)c2cccnc2Cl)c1C	-1	11	-3	-3	25*	-0.07	Sypro dye melt=-27
Cc1nc(-c2ccc(S(=O)(=O)N3CCCN(CCc4ccccc4)CC3)s2)cs1	nt	30	5	nt	63*	-0.22
CCc1nc2c(OCc3ccc(C(F)(F)F)cc3)cccn2c1N(C)C(=O)C1CC1	nt	nt	-6	nt	nt	nt
CC(C)(C)OC(=O)N1CCCC(C(=O)Nc2ccc(C(=O)NC3CC3)cc2)C1 (configuration not stated)	-3	0	-12	-3	8	nt
CC1(C(=O)NC2CCCCCC2)CCN1C(=O)Cc1ccc(-c2ccccc2)cc1 (configuration not stated)	nt	nt	-3	nt	nt	nt
CCOC(=O)C(C)Sc1nnc(Cc2cc(=O)[nH]c(=O)[nH]2)n1-c1ccc(OCC)cc1 (configuration not stated)	2	3	-3	-9	1	nt
COc1cc2c3nnc(-c4ccc(F)cc4)c-3cn(Cc3ccc(C)cc3)c2cc1OC	41*	4	-3	-54	13*	-0.06
O=C(Nc1ccc(Cl)c(Cl)c1)Nn1cnnc1	4	-2	-8	-10	-4	nt
O=C(CSCC(=O)Nc1ccccc1)N/N=C/c1c(O)ccc2ccccc12	-9	-3	-9	2	12*	0.09	Sypro dye melt=-27
N/C(=N/OC(=O)c1ccc(Cl)cc1)c1ncc([N+](=O)[O-])s1	nt	10	-2	nt	22*	-0.1	Sypro dye melt=-28
N/C(Cc1cccc2ccccc12)=N\O	13	nt	10	-13	17*	-0.14	Sypro dye melt=-22
Cc1ccc2oc(=O)c3cnn(CC(=O)NCCC(C)C)c3c2c1	2	0	-17	-3	31*	-0.17	Sypro dye melt=-26
CC1CCN(c2ccc3c(c2)S(=O)(=O)c2ccccc2C3=O)CC1	21	24	-181	-30	21*	0.32
COC1=CC(C)C2CC3OC(O)CC4C(C)=C(OC)C(=O)C(C2(C)C1=O)C34C (configuration not stated)	nt	nt	2	nt	nt	nt
CC(Sc1nc2ccccc2s1)C(=O)Nc1nnc(C(C)C)s1 (configuration not stated)	-2	81*	-1	-4	71*	-0.04
CCN(CC)C(=O)C1=C(C)N(Cc2ccc(C(C)(C)C)cc2)C(=O)C(CC(=O)NCc2cccs2)C1 (configuration not stated)	nt	nt	4	nt	nt	nt
Cc1cccc(C)c1-n1nnnc1-c1nc2cc3ccccc3cc2[nH]c1=O	nt	nt	5	nt	nt	nt
